Results published in paper PMC5540273 (PLoS ONE, 2017).

Legend:
Details in all cases: concentration: 1 μM, replicates: in singlicate; n = 1
ASK2 = test system: T1, ASK2
T1 construct: gene MAP3K6

AURKA = test system: AURKA
AURKB = test system: AURKB
AURKC = test system: AURKC
AXL = test system: AXL
BIKE = test system: T2, BIKE
T2 construct: gene BMP2K

BLK = test system: BLK
BMPR1A = test system: BMPR1A
BMPR1B = test system: BMPR1B
BMPR2 = test system: BMPR2
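Note: KINOMEscan kinase panel screen.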

| Structure (SMILES) | %Inh (ASK2) | %Inh (AURKA) | %Inh (AURKB) | %Inh (AURKC) | %Inh (AXL) | %Inh (BIKE) | %Inh (BLK) | %Inh (BMPR1A) | %Inh (BMPR1B) | %Inh (BMPR2) |
| --- | --- | --- | --- | --- | --- | --- | --- | --- | --- | --- |
| Nc1ncnc2c1nc(-c1ccccc1)n2-c1ccccc1 [SKF-97293] | 29% | 24% | 47% | 0% | 14% | 4% | 0% | 8% | 17% | 46% |
| COc1ccc(-c2coc3ccc(-c4nnc(SCc5ccc(OC)c(C(F)(F)F)c5)o4)cc23)cc1 | 0% | 21% | 11% | 7% | 11% | 0% | 7% | 20% | 13% | 14% |
| COc1ccc(CNC(=O)NC2CCN(c3ccnc(Nc4ccc(F)cc4)n3)CC2)cc1 [GSK1379788] | 0% | 34% | 26% | 5% | 0% | 0% | 3% | 0% | 0% | 5% |
| Cn1cc(-c2ccc3c(c2)CCN3C(=O)Cc2cccc(F)c2)c2c(N)ncnc21 [GSK2603358] | 0% | 20% | 95.5% | 47% | 83% | 10% | 50% | 0% | 0% | 3% |
| Cc1ccc(C(=O)N2CC[C@@H](O)C2)cc1-n1c(C)cc(OCc2ccc(F)cc2F)c(Br)c1=O | 0% | 0% | 0% | 0% | 0% | 0% | 70% | 0% | 54% | 0% |
| CN(C)S(=O)(=O)c1cc(-c2ccc3nccc(-c4cccc(S(N)(=O)=O)c4)c3c2)cnc1N [GSK1669921] | 5% | 8% | 0% | 17% | 10% | 22% | 18% | 0% | 0% | 3% |
| COc1cccc(NC(=O)NC2CCN(c3ccnc(Nc4cc(OC)c(OC)c(OC)c4)n3)C2)c1 (stereo not drawn) [GSK1379763] | 11% | 75% | 55% | 89% | 13% | 78% | 0% | 0% | 0% | 8% |
| Cl.c1ccc(-c2ccc3c(Nc4ccc5[nH]ccc5c4)ccnc3c2)nc1 [GW440138] | 0% | 8% | 0% | 1% | 0% | 2% | 70% | 0% | 5% | 26% |
| O=c1[nH]cc(-c2ccc(N3CCOCC3)cc2)c2sc(-c3cn[nH]c3)cc12 [GSK2276055] | 13% | 28% | 21% | 21% | 0% | 28% | 0% | 1% | 0% | 24% |
| Cc1occc1-c1ncc(OC[C@@H](N)Cc2c[nH]c3ccccc23)cc1-c1ccc2[nH]nc(C)c2c1.O=C(O)C(F)(F)F [GSK682037] | 7% | 0% | 0% | 53% | 35% | 90.5% | 19% | 0% | 0% | 0% |
| c1ccc(-c2cnc3nccnn23)cc1 [AH20685] | 0% | 0% | 13% | 0% | 0% | 0% | 37% | 0% | 0% | 0% |
| CN1CCN(Cc2cccc(-c3ccc4c(Nc5ccc(Oc6ccccc6)cc5)ccnc4c3)c2)CC1 [GW578342] | 0% | 6% | 0% | 9% | 17% | 1% | 94.8% | 0% | 0% | 8% |
| Cc1ccc(C)c(NC(=O)NC2CCN(c3ccnc(Nc4ccc(F)cc4)n3)C2)c1 (stereo not drawn) [GSK1379720] | 0% | 0% | 48% | 76% | 0% | 23% | 24% | 0% | 0% | 21% |
| O=C(Nc1cccc(-c2nn3ncccc3c2-c2ccnc(Nc3ccccc3)n2)c1)c1c(F)cccc1F [GSK198271] | 6% | 65% | 32% | 64% | 100% | 16% | 97.5% | 0% | 0% | 0% |
| FC(F)(F)c1ccc(/C=C/c2cncnc2Nc2ccc3[nH]c(Cc4ccccc4)nc3c2)cc1 [GW709199] | 0% | 0% | 5% | 0% | 0% | 0% | 3% | 4% | 0% | 0% |
| COc1cc(Nc2nccc(N3CCC(NC(=O)c4cc5ccccc5s4)C3)n2)cc(OC)c1OC (stereo not drawn) [GSK1379760] | 100% | 59% | 68% | 86% | 14% | 70% | 100% | 0% | 0% | 13% |
| c1ccc(Oc2ccc(Nc3ccnc4cc(-c5ccc(CNCCN6CCOCC6)o5)ccc34)cc2)nc1 [GW567145] | 0% | 22% | 71% | 9% | 0% | 0% | 86% | 0% | 0% | 14% |
| Cl.Cl.NCC(NCc1ccc(-c2ccnc3[nH]ccc23)s1)c1ccccc1 (stereo not drawn) [GSK1321565] | 0% | 47% | 79% | 97.2% | 95.1% | 100% | 0% | 0% | 0% | 3% |
| Nc1n[nH]c2cnc(-c3ccccc3)cc12 [SB-642124] | 0% | 4% | 32% | 100% | 0% | 99.4% | 0% | 0% | 53% | 33% |
| CN(c1ccc(NC(=O)Nc2cc(C(F)(F)F)ccc2F)cc1)c1ccnc(Nc2ccc(S(N)(=O)=O)cc2)n1 [GW809893] | 17% | 90.7% | 95.7% | 67% | 93.3% | 26% | 96.7% | 28% | 20% | 78% |
| O=C(Nc1cccc(Oc2ccc3nc(NC(=O)C4CC4)cn3n2)c1)c1ccccc1C(F)(F)F | 0% | 89% | 92.8% | 77% | 75% | 79% | 25% | 0% | 0% | 0% |
| CNC(=O)c1ccccc1Nc1nc(Nc2ccc(N3CCOCC3)cc2)ncc1Cl.Cl [GSK1576028] | 16% | 100% | 99.9% | 100% | 100% | 100% | 99.7% | 28% | 100% | 53% |
| Cl.Cl.NCC(NC(=O)c1cc(-c2ccccc2)c(-c2ccnc3[nH]ccc23)s1)c1ccccc1 (stereo not drawn) [GSK1321561] | 1% | 33% | 0% | 69% | 46% | 79% | 58% | 4% | 0% | 0% |

| Structure (SMILES) | %Inh (ASK2) | %Inh (AURKA) | %Inh (AURKB) | %Inh (AURKC) | %Inh (AXL) | %Inh (BIKE) | %Inh (BLK) | %Inh (BMPR1A) | %Inh (BMPR1B) | %Inh (BMPR2) |
| --- | --- | --- | --- | --- | --- | --- | --- | --- | --- | --- |
| COc1ccc(Nc2nccc(N3CCC(NC(=O)Nc4cccc(OC)c4)C3)n2)cc1 (stereo not drawn) [GSK1379742] | 13% | 0% | 53% | 10% | 0% | 13% | 37% | 0% | 0% | 12% |
| CCCCc1nn2ncccc2c1-c1ccnc(Nc2ccc(N3CCN(C)CC3)cc2)n1 [GW684941] | 16% | 96.7% | 80% | 82% | 69% | 69% | 81% | 0% | 91% | 0% |
| COc1cc2c(cc1OCCN1CCNCC1)ncc1c3ccc(C#N)cc3[nH]c21 | 16% | 21% | 65% | 9% | 32% | 97.8% | 0% | 12% | 22% | 19% |
| CCS(=O)(=O)c1ccc(OC)c(Nc2nccc(-c3c(-c4cccc(NC(=O)c5c(F)cccc5F)c4)nn4ncccc34)n2)c1 [GSK326180] | 9% | 15% | 25% | 60% | 9% | 40% | 36% | 0% | 0% | 4% |
| CC(=O)N1CCN(c2ccc(Nc3nccc(-c4sc(C(C)C)nc4-c4cccc(NS(=O)(=O)c5cccc(Cl)c5)c4)n3)cn2)CC1 [GSK1660437] | 2% | 0% | 0% | 10% | 68% | 24% | 91.4% | 0% | 97.1% | 0% |
| COc1ccc(Nc2nccc(NCCNC(=O)c3cc4ccccc4s3)n2)cc1 [GSK1379896] | 0% | 16% | 0% | 17% | 14% | 4% | 23% | 0% | 0% | 0% |
| O=C(Nc1cccc(-c2nn3ccccc3c2-c2ccnc(Nc3cccc(F)c3)n2)c1)c1c(F)ccc(F)c1Cl [GSK357952] | 6% | 0% | 7% | 66% | 19% | 25% | 97.2% | 0% | 0% | 0% |
| Cl.Cl.NCC(C(=O)Nc1cc(Br)c(-c2ccnc3[nH]ccc23)s1)c1ccccc1 (stereo not drawn) [GSK1269851] | 26% | 81% | 9% | 53% | 57% | 99.8% | 0% | 78% | 0% | 30% |
| Oc1cc(Nc2ccnc3cc(I)ccc23)ccc1F [GW552771] | 4% | 0% | 8% | 8% | 3% | 5% | 80% | 56% | 99.9% | 6% |
| O=C(O)C(F)(F)F.O=C(O)C(F)(F)F.O=c1[nH]ccc2nc(N[C@@H]3CCCNC3)nc(Nc3ccc(S(=O)(=O)N4CCOCC4)cc3)c12 [GSK2177277] | 19% | 96.8% | 97.6% | 100% | 99.9% | 100% | 95.6% | 0% | 90.8% | 98.6% |
| O=C(NC1CCN(c2ccnc(Nc3ccc(F)cc3)n2)C1)c1cc2ccccc2s1 (stereo not drawn) [GSK1379716] | 9% | 4% | 24% | 53% | 19% | 26% | 62% | 0% | 0% | 0% |
| NCCCC(NC(=O)c1cc(Br)c(-c2ccnc3[nH]ccc23)s1)c1ccccc1.O=C(O)C(F)(F)F.O=C(O)C(F)(F)F (stereo not drawn) [GSK1287544] | 0% | 74% | 56% | 95.7% | 74% | 97.9% | 0% | 0% | 0% | 21% |
| Cc1cccc(Nc2nc(N[C@H]3CCNC3)ncc2C(N)=O)c1.Cl [GSK2197149] | 3% | 0% | 0% | 58% | 24% | 96.9% | 69% | 0% | 0% | 0% |
| COc1cccc(C(=O)Nc2cccc(Oc3ccc4nc(NC(=O)C5CC5)cn4n3)c2)c1 | 0% | 55% | 81% | 74% | 65% | 18% | 95.3% | 10% | 13% | 0% |
| Nc1ncc(-c2ccc3nccc(-c4ccncc4)c3c2)cc1S(=O)(=O)N1CCOCC1 [GSK1627798] | 0% | 0% | 0% | 6% | 36% | 24% | 100% | 0% | 0% | 0% |
| COC(=O)Nc1nc2cc(Oc3ccc(NC(=O)Nc4cc(C(F)(F)F)ccc4F)cn3)ccc2[nH]1.Cl.Cl [GW681170] | 0% | 78% | 40% | 52% | 98.3% | 1% | 31% | 0% | 0% | 10% |
| COc1cccc(C2=C(Nc3ccc(Cl)c(C(=O)O)c3)C(=O)NC2=O)c1 [SB-390769] | 100% | 0% | 39% | 23% | 3% | 16% | 10% | 0% | 0% | 100% |
| CC(=O)Nc1nc2cnc(Nc3cc(NC(=O)c4cccc(C5(C#N)CC5)c4Cl)ccc3C)nc2s1 | 0% | 0% | 26% | 0% | 0% | 0% | 45% | 0% | 0% | 2% |
| c1ccc(-c2n[nH]cc2Nc2ccnc3ccccc23)nc1 [GW694077] | 1% | 15% | 45% | 78% | 0% | 100% | 28% | 0% | 3% | 47% |
| O=C(Nc1cccc(-c2nn3ccccc3c2-c2ccnc(Nc3cccc(C(F)(F)F)c3)n2)c1)c1c(F)cccc1F [GSK292658] | 2% | 2% | 0% | 49% | 12% | 0% | 94% | 0% | 0% | 22% |
| O=C(Nc1ccccc1F)NC1CCN(c2ccnc(Nc3ccc(F)cc3)n2)CC1 [GSK1379800] | 17% | 15% | 0% | 54% | 15% | 39% | 0% | 8% | 0% | 12% |
| CN1CCN(CCCNc2nccc(-c3c(-c4ccc(F)cc4)nn4cc(C(F)(F)F)ccc34)n2)CC1 [GW621581] | 0% | 0% | 11% | 0% | 10% | 11% | 50% | 0% | 0% | 0% |
